Among the data in PubChem BioAssay AID624330 (Southern Research Specialized Biocontainment Screening …, 2012) are inhibition values, retold here.

For orientation: inhibition means the change of the read-out against control, counted positive when it falls.

Several values for one entry are separate records, joined by “and”; a condition that tells them apart may be missing. Equal values may be shown once. In all, about 340,000 compounds went through this assay and about 2,100 (0.62%) were called active. Only a sample is shown. Potency and affinity values are given separately. Unmarked numbers belong to inactive results.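 Rule for the calls: active = first-screen hits whose inhibition reached a set limit at any dose in the follow-up dose series; inconclusive = inhibition above the set first-screen limit but never retested; inactive = the rest.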

Chain of Rac GTPase-activating protein 1 (Homo sapiens) (Q9H0H5 whole entry, looked up): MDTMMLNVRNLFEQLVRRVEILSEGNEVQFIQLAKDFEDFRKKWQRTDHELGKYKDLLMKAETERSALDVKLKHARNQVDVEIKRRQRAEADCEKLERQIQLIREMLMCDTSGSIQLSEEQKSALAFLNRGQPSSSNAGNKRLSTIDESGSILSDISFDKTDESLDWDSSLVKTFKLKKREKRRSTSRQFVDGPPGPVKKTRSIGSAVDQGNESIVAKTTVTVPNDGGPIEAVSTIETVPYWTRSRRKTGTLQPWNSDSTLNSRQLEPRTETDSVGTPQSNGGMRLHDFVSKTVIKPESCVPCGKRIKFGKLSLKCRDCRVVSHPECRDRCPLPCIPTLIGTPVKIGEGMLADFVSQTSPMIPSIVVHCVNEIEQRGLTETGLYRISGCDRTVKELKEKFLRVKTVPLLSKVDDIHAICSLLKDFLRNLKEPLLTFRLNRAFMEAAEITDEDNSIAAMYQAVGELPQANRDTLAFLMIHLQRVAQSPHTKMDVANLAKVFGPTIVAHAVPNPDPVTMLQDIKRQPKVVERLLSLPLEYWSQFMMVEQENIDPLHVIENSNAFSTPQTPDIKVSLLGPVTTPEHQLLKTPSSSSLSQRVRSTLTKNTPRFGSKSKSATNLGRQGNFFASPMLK

This assay concerns the target Rac GTPase-activating protein 1 (Homo sapiens) (UniProt Q9H0H5). The assay can be described thus: blockers of MgcRacGAP-driven Rac1 GTP hydrolysis – biochemical, ADP Hunter fluorescence, primary and confirmatory, confirmation (AID 624330).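 Note: fluorescence reports GDP produced by GAP-driven GTP hydrolysis.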 The settings on record: MgcRacGAP-stimulated Rac1 GTP hydrolysis, at 30 µM, stronger effect = higher value, GST-tagged Rac1 F28L mutant substrate.
Turning to `CC(=O)Nc1ccc(Oc2ccc(-c3noc(C)n3)cc2)cc1`, the inhibition is 10.9%.

As to `CC(NC(=O)Cc1cccc(C(F)(F)F)c1)c1ccc(F)cc1` (stereo unspecified), the inhibition was 0.98%.

Turning to `CCOC(=O)c1c(C)nsc1NCc1ccccc1`, the inhibition is 10.9%.

`CCOC(=O)c1c(C)nsc1NC(=O)C1CCCCC1`: the inhibition was -1.81%.

As for `CCOC(=O)c1sc(NC(=O)CC)nc1C`, the inhibition is 7.69%.

As to `CCOC(=O)c1sc(NC(C)=O)nc1C`, the inhibition is 6.36%.

Take `O=C(NCCO)c1ccc(-c2nnc(N3CCOCC3)c3ccccc23)cc1`: the inhibition is 1.36%.

With `O=C1CCc2cc(S(=O)(=O)Nc3ccc(F)cc3)cc3c2N1CC3`, the inhibition is 6.87%.

For the molecule `N=C(N)c1ccc(O)cc1`, the inhibition was 3.97%.

Turning to `N=C(N)c1ccccc1`, the inhibition is 2.01% and 4.94%.

Regarding `O=[N+]([O-])/C=C\c1ccc(N2CCOCC2)cc1`, the inhibition was 24%.

With `O=[N+]([O-])c1ccc(C=CC=Cc2ccccc2)cc1`, the inhibition is 5.54%.

In the case of `O=[N+]([O-])/C=C/c1cn(Cc2ccccc2)c2ccccc12`, the inhibition is 4.89%.

Consider `Cc1cccc(Cn2cc(/C=C/[N+](=O)[O-])c3ccccc32)c1`, for which the inhibition was 3.28%.

`CS(=O)(=O)N(CC(=O)NCCSCc1ccco1)c1ccc(Cl)cc1`: the inhibition was 5.58%.

Turning to `Cc1ccc(N(CC2CO2)S(=O)(=O)c2ccc([N+](=O)[O-])cc2)cc1` (stereo unspecified), the inhibition was 4.81%.

Take `COC(=O)c1ccc(NC(=O)C2CCN(C(=O)Nc3ccccc3)CC2)cc1`: the inhibition was 5.55%.

In the case of `O=[N+]([O-])c1cc(C(F)(F)F)ccc1N1CCN(CCO)CC1`, the inhibition is 4.15%.

On to `O=[N+]([O-])c1ccc(N2CCCC2)c([N+](=O)[O-])c1`, for which the inhibition is 6.43%.

Consider `Cc1nn(CC(=O)Nc2ccc3c(c2)OCCO3)c(C)c1[N+](=O)[O-]`, for which the inhibition was 0.26%.

For the molecule `CCOC(=O)/C=C/c1cnn(-c2ccccc2)c1`, the inhibition is 6.95%.

`O=C(O)/C=C/c1cnn(-c2ccccc2)c1`: the inhibition was 2.55%.

For `CCN=C1S/C(=C\c2cc(Cl)c(OC)c(OC)c2)C(=O)N1CC`, the inhibition was 4.7%.

Consider `O=C(NNS(=O)(=O)c1ccc(F)cc1)c1ccc(O)cc1`, for which the inhibition is 6.98%.

As for `COc1ccc(Cn2nnnc2CN2CCOCC2)cc1`, the inhibition was 7.47%.

`CCOC(=O)Cn1nnnc1CN1CCN(c2ccc(OC)cc2)CC1`: the inhibition was 14.7%.

As for `C=CCN(c1ccccc1)S(=O)(=O)c1cccc(C(=O)Nc2ncccc2O)c1`, the inhibition is -0.92%.

For `Cc1ccc(N(C(=O)Cn2nnc(-c3ccccc3F)n2)C(C(=O)NC2CCCC2)c2ccncc2)cc1` (stereo unspecified), the inhibition was 6.05%.

Turning to `COc1ccc(OC)c(-c2csc(NC(=O)COC(=O)c3ccc(NC(=O)CC#N)cc3)n2)c1`, the inhibition is 5.16%.

`Cc1cc(C(=O)NC(C)C2CCCO2)cs1` (stereo unspecified): the inhibition is -7.59%.

For `CCCn1c(=O)c2ccccc2n2c(SCCOc3ccccc3)nnc12`, the inhibition is 4.68%.

As to `CCCn1c(=O)c2ccccc2n2c(SCC(N)=O)nnc12`, the inhibition was 18.7%.

Take `Cc1ccc(NC(=O)CN(C)S(=O)(=O)c2ccc3c(c2)n(C)c(=O)c(=O)n3C)cc1`: the inhibition is 7.39%.

Take `CCOC(=O)C(=NC(C)CC)NNc1ccc(Br)cc1` (stereo unspecified): the inhibition is 9.58%.

For the molecule `O=C(CN1CCN(C(=O)c2ccco2)CC1)Nc1cccc([N+](=O)[O-])c1`, the inhibition is 4.6%.

Turning to `O=[N+]([O-])c1cccc(CN2CCN(c3ncccn3)CC2)c1`, the inhibition is 25.4%.

Take `O=[N+]([O-])c1cccc(CN2CCCCCC2)c1`: the inhibition is 10.9%.

`O=[N+]([O-])c1ccc(S(=O)(=O)N2CCN(Cc3ccco3)CC2)cc1`: the inhibition is 15.9%.

As for `O=C(c1c(Cl)cccc1Cl)N1CCN(c2ncccn2)CC1`, the inhibition is 14.4%.

In the case of `O=C(c1ccco1)N1CCN(Cc2cccc(F)c2)CC1`, the inhibition is 14.6%.

As to `O=[N+]([O-])c1ccc(N2CCN(Cc3cccc([N+](=O)[O-])c3)CC2)cc1`, the inhibition was 0.8%.

On to `O=C(c1c(Cl)cccc1Cl)N1CCCCCC1`, for which the inhibition is 7.13%.

As for `C[C@H](NC(=O)C1CC(=O)N(c2ccc3c(c2)OCCO3)C1)C(=O)N1CCCCC1` (stereo partly specified), the inhibition is 7.93%.

For `CCC(CC)NC(=O)COC(=O)c1cc(Br)ccc1Cl`, the inhibition was 7.43%.

For the molecule `CC(C)NC(=O)CN(Cc1ccc(F)cc1)C(=O)CCC(=O)Nc1ccccn1`, the inhibition is 4.82%.

For the molecule `CC(=O)c1ccc(N=Nc2ccc(C)cc2)cc1`, the inhibition is 3.59%.

In the case of `COc1ccc(C(C)=O)cc1CN1C(=O)NC2(CCCCCC2)C1=O`, the inhibition was -0.57%.

Regarding `Cc1ccc(S(=O)(=O)N(C)CCN(C)S(=O)(=O)c2ccc(C)cc2)cc1`, the inhibition was 6.45%.

As for `Cc1cccc(OCC(=O)N(Cc2ccc(F)cc2)C2CCS(=O)(=O)C2)c1C` (stereo unspecified), the inhibition is 9.11%.

Consider `O=C(N/N=C/C(Cl)=C/c1ccccc1)c1ccccn1`, for which the inhibition was 2.22%.

Turning to `COc1ccc(-c2csc3nc(C)n(-n4cccc4)c(=O)c23)cc1OC`, the inhibition is 2.59%.

For the molecule `CCCCOC(=O)C1=C(C)Nc2ncnn2C1c1ccc(OCC)c(OC)c1` (stereo unspecified), the inhibition is 4.44%.

Consider `COC(=O)c1ccc(NC(=S)Nc2ccccc2)cc1`, for which the inhibition was 5.58%.

Consider `O=C(NNC(=O)C1CC=CCC1)c1ccccc1O` (stereo unspecified), for which the inhibition was -10.1%.

For the molecule `O=C(Nc1nccs1)C1CC=CCC1` (stereo unspecified), the inhibition was 0.32%.

Regarding `CC(=O)Nc1ccc(NC(=S)NC(=O)C2CCCC2)cc1`, the inhibition was 9.09%.

Consider `O=C(NC(=S)Nc1ccc(F)cc1)C1CCCCC1`, for which the inhibition is 6.1%.

In the case of `COC(=O)c1ccc(NC(=S)Nc2ccc3ccccc3c2)cc1`, the inhibition was 15.3%.

As to `Cc1nn(Cc2ccccc2)c(C)c1NC(=O)CSc1nnc(-c2cc(Cl)ccc2O)n1C`, the inhibition is 3.78%.

In the case of `COc1ccccc1-c1nnc(SCC(=O)c2c(N)n(C3CC3)c(=O)[nH]c2=O)o1`, the inhibition was 4.98%.

Consider `O=C(CCC1CCCN(C(=O)c2ccc3c(c2)OCO3)C1)NCc1ccc(F)c(F)c1` (stereo unspecified), for which the inhibition was 6.44%.

On to `CCCC(=O)Nc1c(-c2ccccc2)c(=O)c(C)nn1-c1ccccc1`, for which the inhibition is -2.47%.

`Cc1cccc(NC(=O)CSCc2cc(=O)n3c(C)csc3n2)c1C`: the inhibition is -9.75%.

`CCOCCCNCC(=O)NC1(C)C2CCC(C2)C1(C)C` (stereo unspecified): the inhibition is 14.5%.

On to `CCOCCCNC(=O)C(=O)NCCCOCC`, for which the inhibition was 6.87%.

In the case of `CC(NC(=O)CNC(=O)c1cccc(Cl)c1)c1ccccc1` (stereo unspecified), the inhibition was 0.16%.

On to `CCCCNc1c(-c2ccc(-c3ccc(C(C)=O)cc3)c(OC)c2)nc2cc(C)ccn12`, for which the inhibition is 4.91%.

For the molecule `Cc1c(Cc2ccccc2)c(=O)oc2c(C)c(OCC(=O)N[C@@H](Cc3ccccc3)C(=O)O)ccc12`, the inhibition is 1.68%.

Consider `C[C@@H]1CN([C@@H](C)CO)C(=O)c2cc(NC(=O)Nc3ccc4c(c3)OCO4)ccc2O[C@H]1CN(C)S(=O)(=O)c1cn(C)cn1`, for which the inhibition is 11.5%.

For `COc1ccc2c(c1)CC=C1C2CCC2(C)C(=O)C(=NO)CC12` (stereo unspecified), the inhibition is 5.55%.

`CC12CCC3C(=CCc4cc(O)ccc43)C1CC(=NO)C2O` (stereo unspecified): the inhibition is 27.1%.

Take `CCN=c1scc(C)n1/N=C/c1ccc(O)c(O)c1O`: the inhibition is -35.3%.

With `COc1cc(/C=N/N2C(C)CCCC2C)cc(Br)c1O` (stereo unspecified), the inhibition is 10.5%.

On to `Cc1nnc(C)n1/N=C/c1cc(Br)cc(Br)c1O`, for which the inhibition is 13.7%.

As for `COc1cc(/C=N/N2C(=O)CSC2=S)cc(Br)c1O`, the inhibition is 24.4%.

For `Oc1c(Br)cc(/C=N/n2c(-c3ccccc3)n[nH]c2=S)cc1Br`, the inhibition is 17.3%.

With `CCc1n[nH]c(=S)n1/N=C/c1cc(Br)c(O)c(OC)c1`, the inhibition is 14.8%.

On to `COc1cc2ncnc(NCc3ccc(F)cc3)c2cc1OC`, for which the inhibition is 5.92%.

On to `COc1ccc(-n2cnnc2SCC(=O)Nc2cc(C)on2)cc1`, for which the inhibition is 0.92%.

With `Cc1nn(-c2nc3ccccc3[nH]2)c(N)c1-c1ccc(Cl)cc1`, the inhibition is 14.1%.

For `COc1ccc(NC(=O)[C@@H]2CCCN2S(=O)(=O)c2cccc3cccnc23)cc1`, the inhibition is 7.98%.

For `Cc1c(N2C(=O)CSC2c2ccc(F)cc2)c(=O)n(-c2ccccc2)n1C` (stereo unspecified), the inhibition was -1.84%.

In the case of `Cc1cc(C)n(CC(=O)N2N=C(C(F)F)CC2(O)C(F)F)n1` (stereo unspecified), the inhibition was 5.91%.

Regarding `O=C(CC1C[C@H](C(=O)N2CCCCC2)[C@@]2(CCc3ccccc3)c3[nH]c4ccccc4c3CCN2C1=O)NCCc1ccccn1` (stereo partly specified), the inhibition is 10.2%.

Regarding `Cc1ccc(-n2c(=S)[nH]c3sc4c(c3c2=O)CCc2ccccc2-4)cc1`, the inhibition is 4.2%.

On to `CCCn1c(=S)[nH]c2sc3c(c2c1=O)CCCC3`, for which the inhibition was 2.13%.

`C=CCn1c(=S)[nH]c2sc3c(c2c1=O)CCC3`: the inhibition is 14.3%.

As to `C=CCn1c(=S)[nH]c2sc3c(c2c1=O)CCCC3`, the inhibition was 13.8%.

As to `CCOc1ccc(-n2c(=O)[nH]c3sc4c(c3c2=O)CCCC4)cc1`, the inhibition was 12.1%.

As to `COCCCn1c(=S)[nH]c2sc3c(c2c1=O)CCCS3`, the inhibition was 7.39%.

On to `CN(C)CCCn1c(=S)[nH]c2sc3c(c2c1=O)CCCC3`, for which the inhibition was 26.2%.

Take `CCn1c(=S)[nH]c2sc3c(c2c1=O)CCCC3`: the inhibition is 47.9%.

Consider `COc1ccc(/C(C)=N/NC(=S)Nc2cc(C)ccc2C)cc1`, for which the inhibition was -5.64%.

As for `CCOC(=O)C1C(=O)CC(C)(O)C(C(=O)OCC)C1c1ccc([N+](=O)[O-])cc1` (stereo unspecified), the inhibition was 11.4%.

For `COc1ccc(N2CCN(c3nc4cc(C)ccc4cc3C=O)CC2)cc1`, the inhibition was 2.5%.

Consider `Cc1ccc(C2=NN(C(=O)CSc3nc4ncc(Cl)cc4[nH]3)C(c3ccco3)C2)cc1` (stereo unspecified), for which the inhibition was 5.98%.
